Experimental data taken from PubChem BioAssay AID1240 (Sanford-Burnham Center for Chemical Genomics, 2008).
Among all 50,000 compounds or so, about 800 (1.6%) showed an effect of 50% or more. The full list was thinned out, with strong results kept by preference.

Each molecule was assayed against Bcl-2-like protein 10 (Homo sapiens) (UniProt Q9HD36) (assay: Phenotype converters, Bcl-B/TR3 peptide binding displacement, primary biochemical FP (AID 1240;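 also: 0% = Bcl-B with tracer peptide and DMSO and 100% = tracer peptide lacking Bcl-B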)). Details: GST-Bcl-B / FITC-TR3 peptide fluorescence polarization; stronger effect = higher value; compound at 3.75 mg/L.
Sequence of Bcl-2-like protein 10 (Homo sapiens) (Q9HD36 whole entry, looked up): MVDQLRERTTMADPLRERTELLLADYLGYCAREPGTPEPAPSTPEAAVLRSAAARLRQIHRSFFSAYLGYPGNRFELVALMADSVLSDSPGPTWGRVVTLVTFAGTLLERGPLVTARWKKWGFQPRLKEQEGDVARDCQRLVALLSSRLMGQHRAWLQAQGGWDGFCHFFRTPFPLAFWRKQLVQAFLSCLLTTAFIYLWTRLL

Compound	displacement [%]
CCC1=NN2C(=N)/C(=C/c3ccc(-c4cccc(C(=O)O)c4)o3)C(=O)N=C2S1	1.4
COc1ccccc1N1C(=O)c2cccc3c(N4CCCC4)ccc(c23)C1=O	102
Cc1ccc(NC(=O)CN(c2ccc(Oc3ccccc3)cc2)S(C)(=O)=O)cc1	5.1
COc1cc(/C=C2\C(=O)NN(c3ccccc3)C2=O)ccc1OCc1ccccc1F	8.9
COc1ccc(Oc2coc3cc(OC(C)=O)ccc3c2=O)cc1	11.2
COc1ccc(NC(=O)CCCOc2ccccc2)c(OC)c1	-3.2
COc1ccccc1OCCn1cc(C=C2C(=O)N(C)C(=O)N(C)C2=O)c2ccccc21	3.5
O=C1/C(=C/c2ccccc2[N+](=O)[O-])SC(=S)N1Cc1ccco1	16.5
COc1ccc(C2CC(=O)C3=C(C2)Nc2ccccc2NC3c2cccc(OC)c2OC)cc1OC (centres undefined)	-3.7
Cc1ccc(C(=O)O)cc1-n1c(C)ccc1C	83.2
COc1ccc(N2C(=O)c3ccccc3NC2c2ccc(OC)c(CN3C(=O)c4ccccc4C3=O)c2)cc1 (centres undefined)	-4.2
Cc1cccc(OCC(=O)Nc2ccc(C)c(C)c2)c1	-13.9
Cc1ccc(S(=O)(=O)Oc2ccc(/C=C3\SC(N)=NC3=O)cc2Br)cc1	1.8
COc1cc(/C=C2/C=C(c3ccccc3)OC2=O)ccc1C	-4.5
O=C1NC(=O)N(c2ccc(Cl)cc2)C(=O)/C1=C/c1ccc(-c2ccc(Cl)cc2[N+](=O)[O-])o1	10.6
CCc1ccc(OCC(=O)Nc2ccc3ccccc3c2)cc1	11.4
CCC1S/C(=N\N=C\c2cccc3ccccc23)NC1=O (centres undefined)	127
Cc1ccc(-c2ccccc2)n1-c1ccccc1C(=O)O	86.8
CC(=O)Oc1ccc(N2C(=O)C3C4C=CC(C4=C(C)C)C3C2=O)cc1 (centres undefined)	-3.2
CCOC(=O)C1=C(O)CSC1=Nc1ccc([N+](=O)[O-])cc1	112

Compound	displacement [%]
O=C(/C=C/c1ccc(-c2cccc([N+](=O)[O-])c2)o1)c1ccco1	79.3
Cc1ccc(/C(O)=C/c2nc3ccc([N+](=O)[O-])cc3oc2=O)o1	-6.6
C=CCOc1ccc(/C=C2\SC(=S)N(c3ccc(OC)cc3)C2=O)cc1OC	6.7
O=C(c1ccc(N2CCN(C(=O)c3ccc(F)cc3)CC2)cc1)c1cccc(F)c1	-6.4
O=C(COc1ccccc1[N+](=O)[O-])Nc1ccc2oc(-c3cccc4ccccc34)nc2c1	56.9
CCc1ccc(NC(=O)C(=O)NCc2ccccc2OC)cc1	6.8
O=C1NC(=S)S/C1=C\c1cn(CCOc2ccccc2F)c2ccccc12	-62.3
Cc1ccnc(N2C(=O)c3ccc(C(=O)O)cc3C2=O)c1	1.9
O=C(Nc1ccccc1Br)C1CC(=O)N(c2ccccc2)C1 (centres undefined)	77.5
COc1ccc(/C=c2/sc3nc(-c4ccc(C(C)(C)C)cc4)nn3c2=O)cc1	11.3
Cc1ccccc1OCC(=O)N1N=C(c2ccc(F)cc2)CC1(O)C(F)(F)F (centres undefined)	-4.5
Cc1cc(C)c(C=C2C(=O)c3ccccc3C2=O)cc1C	-1.6
Cc1n[nH]c(C)c1Sc1ccccc1N=Cc1cc([N+](=O)[O-])ccc1O	3.6
O=C(NCc1cccs1)c1sc2cc(F)ccc2c1Cl	-3.8
CN1CCN(Cc2c(O)ccc3cc(-c4nc5ccccc5s4)c(=O)oc23)CC1	121
COC(=O)c1ccc(-c2ccc(/C=C3/SC(=S)N(c4ccccc4)C3=O)o2)cc1	12.6
CCOC(=O)C1=C(O)/C(=C/c2ccccc2)SC1=Nc1cccc2ccccc12	14.5
CC(=O)Oc1ccccc1/C=C1\C=C(c2ccc(Cl)cc2)OC1=O	108
CCN1C(=O)c2cccc3c(NC(=O)c4ccc(S(=O)(=O)N5CCCCCC5)cc4)ccc1c23	88.2
O=C1NC(=S)N/C1=C/c1cccc(O)c1	-6.7

Compound	displacement [%]
CC(C)(C)OC(=O)C1C(=O)CC(C)(O)C(C(=O)OC(C)(C)C)C1c1ccccc1 (centres undefined)	-1.3
CN(C)c1ccc(/C=N/NC(=O)Cn2c3ccccc3c(=O)c3ccccc32)cc1[N+](=O)[O-]	2.3
NC1=NC(=O)/C(=C\c2ccccc2Cl)S1	13.2
Cc1cccc(NC(=O)c2ccc(-c3ccc(C)c(Cl)c3)o2)c1	69.8
C/C(=C\C(=O)c1ccc(C)cc1)Nc1ccc(I)cc1	7.2
CCN(CC)c1ccc(NC(=O)c2cncc(Br)c2)cc1	84.2
COC(=O)CN1C(=O)/C(=C\c2cccc(O)c2)SC1=S	0
COC(=O)COc1ccc(/C=C2\C(=O)NC(=O)N(C)C2=O)cc1OC	-18.2
COc1cc(/C=C2\SC(NC(C)=O)=NC2=O)cc(Br)c1OC	11.8
CN(C)c1ccc(NS(=O)(=O)c2ccccc2[N+](=O)[O-])cc1	9.8
CCOC(=O)/C(C#N)=C\c1c(C)c(C)c(/C=C(/C#N)C(=O)OCC)c(C)c1C	7.7
Oc1ccccc1N=Cc1c(O)c(I)cc2oc3c(c12)CCCC3	130
CCOC(=O)c1ccccc1N(C(=O)C(F)(F)F)C1C=CS(=O)(=O)C1 (centres undefined)	-3.1
COc1ccc(C2=NC(=Cc3ccc(Br)cc3)C(=O)O2)cc1	22.5
O=C(Oc1ccc(/C=N/NS(=O)(=O)c2ccc(Cl)cc2)cc1)c1ccco1	6.4
CCOc1ccc(C(=O)NCc2cccs2)cc1OCC	-0.9
Cc1nc(SCC(=O)Nc2nnc(-c3ccccc3)s2)n[nH]1	11.9
CC(NC(=O)CN(c1cccc(C(F)(F)F)c1)S(C)(=O)=O)c1ccccc1 (centres undefined)	0.7
COc1cc(/C=C2\C(=O)NC(=O)N(c3cccc(Br)c3)C2=O)cc(Cl)c1O	4.4
